# Assay results reported in publication PMC7862700, “An all-to-all approach to the identification of sequence-specific readers for epigenetic DNA modifications on cytosine”.
# Key:
# Test in all cases: DAPPL (digital affinity profiling via proximity ligation, sequencing); 10 mM Tris-HCl pH 7.5, 50 mM NaCl, 1 mM DTT, 4% glycerol, room temperature, 30 min; GST-TFs on glutathione beads, 16-mer random dsDNA library, 0.1% formaldehyde crosslink after washing; high values mean tight binding
# Conditions in all cases: protein: recombinant; tags: N-terminal GST; dsDNA, one strand shown
# ELK1 = target: T1, ELK1 (Homo sapiens, UniProt P19419 1-428)
# T1 sequence: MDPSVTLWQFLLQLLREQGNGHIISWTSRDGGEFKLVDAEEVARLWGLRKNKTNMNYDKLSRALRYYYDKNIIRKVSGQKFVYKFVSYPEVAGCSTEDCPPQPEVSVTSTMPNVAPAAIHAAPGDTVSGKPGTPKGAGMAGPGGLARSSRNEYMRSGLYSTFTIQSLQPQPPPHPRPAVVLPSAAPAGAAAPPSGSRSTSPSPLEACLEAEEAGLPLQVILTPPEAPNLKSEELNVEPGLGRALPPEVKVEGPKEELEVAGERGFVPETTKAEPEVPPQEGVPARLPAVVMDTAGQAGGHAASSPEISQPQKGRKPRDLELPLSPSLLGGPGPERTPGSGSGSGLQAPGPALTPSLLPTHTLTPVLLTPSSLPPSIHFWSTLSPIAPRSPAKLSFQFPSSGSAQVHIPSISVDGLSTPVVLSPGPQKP
# Procedure, shortened: (§1)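 Yeast served to express human transcription factors as GST fusions, which were then captured on glutathione beads and labelled with DNA barcodes. Pooled with a tag-only sample, they were incubated with 200 nmole of a 16-mer random double-stranded DNA library for 30 min at room temperature in Tris/NaCl/DTT/glycerol buffer, washed, crosslinked with 0.1% formaldehyde, ligated by proximity, amplified by PCR and sequenced. Dividing each hexamer's read frequency for a factor by its frequency for the tag-only sample gives the binding signal.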
# GABPA = target: T2, GABPA (Homo sapiens, UniProt Q06546 1-454)
# T2 sequence: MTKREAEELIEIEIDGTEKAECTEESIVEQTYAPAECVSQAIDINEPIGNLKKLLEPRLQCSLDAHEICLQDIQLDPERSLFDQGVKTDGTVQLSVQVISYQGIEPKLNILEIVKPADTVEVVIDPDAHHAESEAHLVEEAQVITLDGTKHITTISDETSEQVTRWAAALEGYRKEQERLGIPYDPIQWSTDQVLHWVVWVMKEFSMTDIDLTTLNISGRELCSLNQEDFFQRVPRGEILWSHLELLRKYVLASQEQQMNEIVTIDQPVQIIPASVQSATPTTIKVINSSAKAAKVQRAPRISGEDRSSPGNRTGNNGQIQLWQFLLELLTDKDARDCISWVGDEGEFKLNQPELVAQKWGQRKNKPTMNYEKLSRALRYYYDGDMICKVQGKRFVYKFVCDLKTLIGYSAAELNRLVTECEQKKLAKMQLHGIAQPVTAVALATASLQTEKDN
# Procedure, shortened: as §1
# ELF1 = ELF1 (Homo sapiens, UniProt P32519 1-619)
# Sequence of ELF1 (P32519 whole entry): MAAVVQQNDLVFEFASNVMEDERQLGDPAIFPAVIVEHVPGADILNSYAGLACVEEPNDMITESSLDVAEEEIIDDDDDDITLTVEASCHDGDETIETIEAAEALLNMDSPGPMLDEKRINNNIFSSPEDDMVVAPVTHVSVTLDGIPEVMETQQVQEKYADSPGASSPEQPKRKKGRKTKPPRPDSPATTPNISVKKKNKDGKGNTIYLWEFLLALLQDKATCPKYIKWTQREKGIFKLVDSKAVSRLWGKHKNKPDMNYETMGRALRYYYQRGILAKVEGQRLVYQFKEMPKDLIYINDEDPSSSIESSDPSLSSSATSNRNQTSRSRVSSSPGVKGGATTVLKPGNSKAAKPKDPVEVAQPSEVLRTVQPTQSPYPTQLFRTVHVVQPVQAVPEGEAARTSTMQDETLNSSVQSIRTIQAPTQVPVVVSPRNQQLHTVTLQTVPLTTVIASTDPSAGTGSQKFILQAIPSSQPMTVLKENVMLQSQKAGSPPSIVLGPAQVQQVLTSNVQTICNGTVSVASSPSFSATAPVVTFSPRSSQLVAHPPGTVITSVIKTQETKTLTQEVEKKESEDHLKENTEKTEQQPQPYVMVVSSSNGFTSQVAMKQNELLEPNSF
# Procedure, shortened: as §1
# EHF = target: T3, EHF (Homo sapiens, UniProt Q9NZC4 1-300)
# T3 sequence: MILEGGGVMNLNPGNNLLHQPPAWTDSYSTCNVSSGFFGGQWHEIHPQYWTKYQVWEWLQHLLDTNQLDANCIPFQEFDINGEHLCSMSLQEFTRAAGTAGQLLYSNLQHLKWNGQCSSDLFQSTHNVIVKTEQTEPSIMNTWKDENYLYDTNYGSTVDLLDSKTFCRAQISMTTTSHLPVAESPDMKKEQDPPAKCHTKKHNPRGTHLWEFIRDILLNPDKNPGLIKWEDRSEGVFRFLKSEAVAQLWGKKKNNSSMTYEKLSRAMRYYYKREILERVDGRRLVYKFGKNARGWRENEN
# Procedure, shortened: as §1
# SPIB = SPIB (Homo sapiens, UniProt Q01892 1-262)
# Sequence of SPIB (Q01892 whole entry): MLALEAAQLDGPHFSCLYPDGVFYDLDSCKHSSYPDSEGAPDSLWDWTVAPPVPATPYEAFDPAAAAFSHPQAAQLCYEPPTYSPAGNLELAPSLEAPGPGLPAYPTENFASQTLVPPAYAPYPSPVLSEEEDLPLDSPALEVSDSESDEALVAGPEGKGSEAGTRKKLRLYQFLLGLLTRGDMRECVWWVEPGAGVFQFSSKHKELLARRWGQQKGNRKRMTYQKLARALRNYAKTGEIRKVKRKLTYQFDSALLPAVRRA
# Procedure, shortened: as §1
# FEV = target: T4, FEV (Homo sapiens, UniProt Q99581 1-238)
# T4 sequence: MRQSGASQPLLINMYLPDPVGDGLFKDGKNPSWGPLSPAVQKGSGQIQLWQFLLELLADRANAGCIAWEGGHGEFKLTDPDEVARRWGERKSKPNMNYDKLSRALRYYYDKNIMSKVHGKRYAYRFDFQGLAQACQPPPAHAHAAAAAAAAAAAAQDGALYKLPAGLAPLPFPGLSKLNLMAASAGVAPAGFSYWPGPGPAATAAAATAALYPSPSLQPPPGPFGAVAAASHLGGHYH
# Procedure, shortened: as §1
# ETV5 = ETV5 (Homo sapiens, UniProt P41161 1-510)
# Sequence of ETV5 (P41161 whole entry): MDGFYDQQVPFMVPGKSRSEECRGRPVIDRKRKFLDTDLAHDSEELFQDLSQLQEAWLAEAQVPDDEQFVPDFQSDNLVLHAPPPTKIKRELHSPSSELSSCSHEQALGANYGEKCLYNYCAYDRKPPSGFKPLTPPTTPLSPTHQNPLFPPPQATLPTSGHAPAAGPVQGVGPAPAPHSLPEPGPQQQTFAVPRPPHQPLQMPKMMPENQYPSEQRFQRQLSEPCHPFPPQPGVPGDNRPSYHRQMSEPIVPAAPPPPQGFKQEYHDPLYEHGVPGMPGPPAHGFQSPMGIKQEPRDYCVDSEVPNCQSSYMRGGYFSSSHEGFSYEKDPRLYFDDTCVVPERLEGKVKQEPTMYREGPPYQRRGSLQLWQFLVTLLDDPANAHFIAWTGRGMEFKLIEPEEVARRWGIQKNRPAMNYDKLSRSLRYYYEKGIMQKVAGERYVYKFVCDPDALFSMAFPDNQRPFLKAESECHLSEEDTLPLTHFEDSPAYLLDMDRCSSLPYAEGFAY
# Procedure, shortened: as §1
# ELF4 = ELF4 (Homo sapiens, UniProt Q99607 1-663)
# Sequence of ELF4 (Q99607 whole entry): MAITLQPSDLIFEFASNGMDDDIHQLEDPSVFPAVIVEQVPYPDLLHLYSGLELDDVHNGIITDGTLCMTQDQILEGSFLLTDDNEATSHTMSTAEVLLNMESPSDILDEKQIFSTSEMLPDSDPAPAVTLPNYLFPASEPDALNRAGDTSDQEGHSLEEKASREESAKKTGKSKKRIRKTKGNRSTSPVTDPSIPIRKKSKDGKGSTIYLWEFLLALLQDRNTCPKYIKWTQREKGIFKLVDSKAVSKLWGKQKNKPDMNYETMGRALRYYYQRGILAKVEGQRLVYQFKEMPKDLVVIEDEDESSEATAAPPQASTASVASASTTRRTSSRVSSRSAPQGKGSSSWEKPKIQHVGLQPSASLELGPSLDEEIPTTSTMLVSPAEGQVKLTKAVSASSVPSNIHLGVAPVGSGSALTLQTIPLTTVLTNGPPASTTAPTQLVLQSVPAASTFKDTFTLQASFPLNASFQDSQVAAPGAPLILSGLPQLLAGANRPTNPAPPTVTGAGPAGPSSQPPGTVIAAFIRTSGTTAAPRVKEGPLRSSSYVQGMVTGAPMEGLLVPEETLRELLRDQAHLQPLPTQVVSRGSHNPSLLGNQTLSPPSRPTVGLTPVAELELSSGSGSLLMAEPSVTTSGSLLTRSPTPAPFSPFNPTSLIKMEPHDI
# Procedure, shortened: as §1
# ELK4 = target: T5, ELK4 (Homo sapiens, UniProt P28324-2 1-405)
# T5 sequence: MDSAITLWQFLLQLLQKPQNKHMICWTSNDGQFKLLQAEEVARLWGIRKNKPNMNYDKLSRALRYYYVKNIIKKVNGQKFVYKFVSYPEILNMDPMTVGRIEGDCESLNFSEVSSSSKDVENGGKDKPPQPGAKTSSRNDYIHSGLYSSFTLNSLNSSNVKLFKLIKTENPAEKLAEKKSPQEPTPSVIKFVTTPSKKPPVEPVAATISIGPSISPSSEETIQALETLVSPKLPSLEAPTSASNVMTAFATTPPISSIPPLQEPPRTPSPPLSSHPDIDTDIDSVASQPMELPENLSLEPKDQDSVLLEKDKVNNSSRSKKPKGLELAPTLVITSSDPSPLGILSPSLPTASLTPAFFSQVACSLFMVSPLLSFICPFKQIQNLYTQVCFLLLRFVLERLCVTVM
# Procedure, shortened: as §1
# ETV2 = target: T6, ETV2 (Homo sapiens, UniProt O00321 1-342)
# T6 sequence: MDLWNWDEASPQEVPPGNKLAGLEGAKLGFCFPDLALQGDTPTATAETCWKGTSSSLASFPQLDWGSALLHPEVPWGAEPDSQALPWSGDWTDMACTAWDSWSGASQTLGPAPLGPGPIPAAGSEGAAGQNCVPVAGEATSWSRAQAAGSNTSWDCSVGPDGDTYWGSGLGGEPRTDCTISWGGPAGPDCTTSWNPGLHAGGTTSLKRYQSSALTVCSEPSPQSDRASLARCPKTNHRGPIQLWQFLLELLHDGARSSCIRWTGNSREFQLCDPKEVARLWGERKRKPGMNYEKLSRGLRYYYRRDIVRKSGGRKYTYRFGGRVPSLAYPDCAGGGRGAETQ
# Procedure, shortened: as §1
# ELF3 = target: T7, ELF3 (Homo sapiens, UniProt P78545 1-371)
# T7 sequence: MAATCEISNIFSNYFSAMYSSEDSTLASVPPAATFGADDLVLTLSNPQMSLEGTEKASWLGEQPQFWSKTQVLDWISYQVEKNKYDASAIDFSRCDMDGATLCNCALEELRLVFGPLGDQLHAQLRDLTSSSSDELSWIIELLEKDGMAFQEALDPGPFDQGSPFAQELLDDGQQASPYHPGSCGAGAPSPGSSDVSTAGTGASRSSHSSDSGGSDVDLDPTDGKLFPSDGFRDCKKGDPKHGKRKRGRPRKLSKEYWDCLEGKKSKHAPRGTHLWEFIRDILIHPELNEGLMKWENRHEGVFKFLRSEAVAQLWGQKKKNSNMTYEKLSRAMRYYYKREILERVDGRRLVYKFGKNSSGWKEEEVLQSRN
# Procedure, shortened: as §1
# ETV1 = ETV1 (Homo sapiens, UniProt P50549 1-477)
# Sequence of ETV1 (P50549 whole entry): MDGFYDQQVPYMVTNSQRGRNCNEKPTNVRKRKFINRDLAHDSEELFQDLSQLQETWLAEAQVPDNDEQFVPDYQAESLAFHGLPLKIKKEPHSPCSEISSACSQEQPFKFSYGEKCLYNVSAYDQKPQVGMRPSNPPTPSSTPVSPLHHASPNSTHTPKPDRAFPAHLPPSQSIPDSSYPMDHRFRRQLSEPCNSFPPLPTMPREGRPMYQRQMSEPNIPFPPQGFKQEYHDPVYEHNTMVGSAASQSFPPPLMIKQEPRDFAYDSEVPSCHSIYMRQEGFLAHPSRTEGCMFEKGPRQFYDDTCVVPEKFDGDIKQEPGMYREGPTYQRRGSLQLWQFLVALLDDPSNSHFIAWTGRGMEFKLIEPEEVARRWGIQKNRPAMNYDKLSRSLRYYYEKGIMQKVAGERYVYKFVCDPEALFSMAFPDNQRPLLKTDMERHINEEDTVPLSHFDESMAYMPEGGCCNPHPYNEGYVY
# Procedure, shortened: as §1
# ETS2 = target: T8, ETS2 (Homo sapiens, UniProt P15036 1-469)
# T8 sequence: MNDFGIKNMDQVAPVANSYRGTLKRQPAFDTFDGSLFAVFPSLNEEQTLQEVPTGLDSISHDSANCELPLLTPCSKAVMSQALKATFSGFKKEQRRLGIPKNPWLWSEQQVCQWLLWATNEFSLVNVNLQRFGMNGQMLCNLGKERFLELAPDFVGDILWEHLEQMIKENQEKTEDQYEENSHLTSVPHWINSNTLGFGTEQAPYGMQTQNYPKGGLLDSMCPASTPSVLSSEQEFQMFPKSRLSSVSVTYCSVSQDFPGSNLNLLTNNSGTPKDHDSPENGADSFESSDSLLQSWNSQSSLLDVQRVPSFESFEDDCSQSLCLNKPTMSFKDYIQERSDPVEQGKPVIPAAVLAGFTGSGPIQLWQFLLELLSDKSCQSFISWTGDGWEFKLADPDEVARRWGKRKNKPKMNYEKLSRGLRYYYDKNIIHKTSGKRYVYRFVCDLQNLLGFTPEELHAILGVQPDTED
# Procedure, shortened: as §1
# ETV3 = target: T9, ETV3 (Homo sapiens, UniProt P41162-2 1-143)
# T9 sequence: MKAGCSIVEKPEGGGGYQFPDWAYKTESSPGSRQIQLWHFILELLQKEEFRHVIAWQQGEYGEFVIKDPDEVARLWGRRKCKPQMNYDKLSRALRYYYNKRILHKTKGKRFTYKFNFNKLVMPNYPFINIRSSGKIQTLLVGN
# Procedure, shortened: as §1
sequence,measurement,setting,value
CACGCA,binding signal,ELK1,"1.01 fold enrichment (6-mer frequency, TF over GST control)"
same,binding signal,GABPA,"1.02 fold enrichment (6-mer frequency, TF over GST control)"
same,binding signal,ELF1,"1.05 fold enrichment (6-mer frequency, TF over GST control)"
same,binding signal,EHF,"1.01 fold enrichment (6-mer frequency, TF over GST control)"
same,binding signal,SPIB,"1.01 fold enrichment (6-mer frequency, TF over GST control)"
same,binding signal,FEV,"1.02 fold enrichment (6-mer frequency, TF over GST control)"
same,binding signal,ETV5,"1.05 fold enrichment (6-mer frequency, TF over GST control)"
same,binding signal,ELF4,"1.03 fold enrichment (6-mer frequency, TF over GST control)"
same,binding signal,ELK4,"1.11 fold enrichment (6-mer frequency, TF over GST control)"
same,binding signal,ETV2,"1.18 fold enrichment (6-mer frequency, TF over GST control)"
same,binding signal,ELF3,"1.04 fold enrichment (6-mer frequency, TF over GST control)"
same,binding signal,ETV1,"1.09 fold enrichment (6-mer frequency, TF over GST control)"
same,binding signal,ETS2,"1.03 fold enrichment (6-mer frequency, TF over GST control)"
same,binding signal,ETV3,"1.07 fold enrichment (6-mer frequency, TF over GST control)"
